Molecules are shown by their SMILES. Among all 69,000 compounds or so, about 8,600 (12%) showed an effect of 50% or more. The sample as a whole holds a higher share of strong results than the screen did.

The test relates to Plasmodium berghei. Description: Screen against P. berghei liver stage (PbLuc), transformed with Luciferase, at 10uM. Type of test: functional, HepG2. As to conditions: tested at 10 uM.
As for `Cc1cc(OCc2ccc(C(=O)O)s2)ccc1Cl`, the INHIBITION came to -61.9%.

As for `O=C(Cn1c(C(F)F)cc2cccnc21)NC1CCCC1`, the INHIBITION is reported as 22%.

`Cc1cnn(CC2CCCN2CC(=O)Nc2cc(C)on2)c1` (stereo not drawn): the INHIBITION is -23.9%.

As to `Cc1cc(C)nc(CN(C)C(=O)C(c2cccnc2)N2CCCC2)c1` (stereo not drawn), the INHIBITION is 61.9%.

For the compound `CC(=O)N1CCc2[nH]cnc2C12CCN(C(=O)Cc1ccccn1)CC2`, the INHIBITION came to 8.31%.

Consider `CCSC1(CNc2ncc(Br)cn2)CCOCC1`, for which the INHIBITION was determined as 66.4%.

With `CC(C)c1cc(C(=O)N2CCN(Cc3ccsc3)CC2)n[nH]1`, the INHIBITION is 36.3%.

In the case of `CN(Cc1ccccc1)C(=O)CCS(=O)(=O)c1ccc2c(c1)OCCO2`, the INHIBITION was 41.4%.

As for `CC[C@H](C)[C@H](N)C(=O)Nc1nc(-c2cnc(N(C)C)nc2)cs1`, the INHIBITION was 21.9%.

As to `Cn1cncc1-c1nnc([C@H]2CCN(CC3CCCCC3)C2)o1`, the INHIBITION is -17.1%.

Regarding `Cc1ccc(C(=O)NCCC2CCN(C)CC2)cc1N(C)S(C)(=O)=O`, the INHIBITION came to 42.1%.

For `O=c1c2cnc(N3CCCCC3)nc2ccn1-c1ccccc1F`, the INHIBITION is given as -2.04%.

`Cc1cnc(C(=O)N2CCc3ncnc(-c4cnn(C)c4)c3CC2)cn1`: the INHIBITION is listed as -3.33%.

Turning to `O=C(Nc1ccccn1)NC1CCN(c2ccccc2OC(F)F)C1` (stereo not drawn), the INHIBITION stood at 67.8%.

For `Cc1ccc(-c2nnc([C@H]3CCN(C4CCC4)C3)o2)cc1`, the INHIBITION is 4.07%.

Take `O=C(N1CCCC1)N1CCN(CC2CC2)c2ncccc2C1`: the INHIBITION is recorded as 20.5%.

Turning to `CCO[C@@H]1CO[C@@]2(CCCN(Cc3scnc3C)C2)C1`, the INHIBITION is listed as 5.14%.

For `COc1ccc2c(c1)CCCN2C(=O)c1cccc(N(C)C)c1`, the INHIBITION is 87.9%.

Take `O=C1CCCN1Cc1ncn2c1CN(C(=O)Cc1cccs1)CCC2`: the INHIBITION stood at 32.2%.

Turning to `Cc1n[nH]cc1C(=O)N1CCCC(c2cccc(-n3ccnc3)n2)C1` (stereo not drawn), the INHIBITION is -13.7%.

On to `CC(C)c1ncc(-c2cc(C3CCC3)nc(N)c2C#N)cn1`, for which the INHIBITION is on record as 62.6%.

As to `Cc1ccc(C(=O)N2CCC3(CCN3Cc3ccc(F)cc3)C2)cn1` (stereo not drawn), the INHIBITION is given as 62.9%.

As for `CC(O)C1CCN(Cc2cnc3c(-c4ccccc4)cnn3c2)CC1` (stereo not drawn), the INHIBITION is 63.6%.

Regarding `O=S(=O)(CC1CCOCC1)NCc1ccnc(O)c1`, the INHIBITION is listed as 2.82%.

Consider `O=c1occ(CN2CCCCCC2)c(O)c1CN1CCCCCC1`, for which the INHIBITION is recorded as 25.8%.

`O=C(O)c1csc(NCCc2ccccc2)n1`: the INHIBITION stood at 34.2%.

In the case of `Cc1cccc(CNC2CCCc3c2cnn3Cc2ccccc2)c1` (stereo not drawn), the INHIBITION is listed as 26.4%.

Take `c1ccc(N2CCOCC3(CCCN(c4nccs4)C3)C2)nc1` (stereo not drawn): the INHIBITION is 19.8%.

As to `Cc1noc(C)c1CN1CCc2ncc(Cn3cccn3)n2CC1`, the INHIBITION is on record as 26%.

`Cc1ccc(C(=O)Nc2cc(C(N)=O)ccc2CN(C)C)cc1Cl`: the INHIBITION came out at 16.4%.

On to `CC(=O)c1ccc(S(=O)(=O)NCc2cccnc2N(C)C)cc1`, for which the INHIBITION worked out at 66.7%.

Take `CC(C)N(C)C(=O)C1=NOC2(CCN(C(=O)c3cccn3C)C2)C1` (stereo not drawn): the INHIBITION is given as 13.3%.

`O=C(c1ccccc1)N1CCCn2c(CN3CCCCC3)nnc2C1`: the INHIBITION is listed as 50.9%.

Take `CC1CN(Cc2nnsc2Cl)CCN1c1nccs1` (stereo not drawn): the INHIBITION is recorded as 20.2%.

`CN(Cc1ccncc1)C1CC2(CCN(c3ncc(F)cn3)CC2)C1`: the INHIBITION came out at 55.5%.

For the compound `Cc1cc(C)n(CC2CN(Cc3cnc(C)s3)CCO2)n1` (stereo not drawn), the INHIBITION is on record as 28.8%.

For the compound `COc1ccc(-c2n[nH]cc2CN(C)Cc2ccoc2)c(F)c1`, the INHIBITION worked out at -25.8%.

As for `Cc1occc1C(=O)N1C[C@@H](OCc2cccnc2)[C@H]2OCCC[C@@H]21`, the INHIBITION is -63.1%.

Regarding `O=C1N(c2ccsc2)CCC12CCCN(CC1CC1)C2` (stereo not drawn), the INHIBITION amounted to 57.9%.

Take `CSc1ccc(-c2nc(CN3CCC(C(N)=O)CC3)c(C)o2)cc1`: the INHIBITION turned out to be -10.2375%.

For the compound `Cn1nc(Cn2ccnc2)c2c1CN(c1nccs1)C2`, the INHIBITION is on record as 3.88%.

`O=C(Cc1csc(-c2ccoc2)n1)NCCCN1CCCCC1`: the INHIBITION is recorded as -55.1%.

With `O=C(O)CCc1cc2n(n1)CCCN(C(=O)c1ccc(F)cc1F)C2`, the INHIBITION is listed as -13.5%.

With `CCc1nc(CN(C)C2CCN(CC(=O)N(C)C)C2)no1` (stereo not drawn), the INHIBITION was 24%.

With `COC[C@]1(O)CCN(c2cc(N3CCOCC3)ncn2)CC1(C)C`, the INHIBITION was 32.3%.

On to `CCc1cc(C(=O)N2CCCC(c3[nH]ncc3S(C)(=O)=O)C2)no1` (stereo not drawn), for which the INHIBITION was 24.8%.

Turning to `CC1N(c2cnn(C)c2)C(=O)COC12CCN(CC1CC1)CC2` (stereo not drawn), the INHIBITION worked out at -5.25%.

In the case of `CC(C)CN1CC[C@H]2OCC[C@@H](C(=O)N3CCCO3)[C@@H]2C1`, the INHIBITION came to 47.9%.

On to `Cc1nn(CCO)cc1CN1CCCC1c1nc2c(C)cccc2[nH]1` (stereo not drawn), for which the INHIBITION came to 71.1%.

In the case of `Cc1cnc(C(=O)N2C[C@H]3CN(Cc4cccs4)C[C@H]3C2)cn1`, the INHIBITION worked out at -18.2%.

Regarding `CCc1onc(C)c1C(=O)N1CCN(c2ncc3c(n2)CCOC3)CC1`, the INHIBITION is reported as 17.05%.

For the compound `COC[C@@]12CCO[C@@H]1CCN(Cc1ccccc1F)C2`, the INHIBITION is given as 23.5%.

`O=C(N[C@@H]1CN[C@@H]2CCCO[C@@H]21)c1cscn1`: the INHIBITION is recorded as 11.4%.

The values above are taken from ChEMBL document CHEMBL4513216, “Probing the Open Global Health Chemical Diversity Library for Multistage-Active Starting Points for Next-Generation Antimalarials” (ACS Infect Dis, 2020).
